SUMO Mot1 rescue = inhibitors of SUMOylation pathway: yeast Mot1-301 growth rescue. S. cerevisiae Mot1-301 growth rescue, ATP luminescence, 38.5C; percent above DMSO median, 100 means doubled. growth rescue, % at 18.8 µM. actives 1% (n = 320,000);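 active = every valid replicate shows activation above 250% relative to neutral control wells; inactive = the rest, any valid replicate at or below 250%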;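 also: OY570 slx delta 5 strain wells were the positive control but not used for scaling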
AHR activator = human AHR activation; AHR-responsive luciferase reporter cells, luminescence; actives 2.5% (n = 320,000); P35869; activation, % at 5 µM; AID 2796; in the data active = activation above about 47%;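 also: 0% = vehicle wells and 100% = reference agonist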
ALR H2O2 inh = inhibitors of human sulfhydryl oxidase ALR. P55789. purified ALR, DTT oxidation, H2O2 HRP-luminol luminescence. inhibition, % (test concentration not listed). actives 3.8% (n = 290,000). AID 485317;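 active = mean replicate inhibition above about 79%, with every replicate also reaching it, limit read from the data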
Target sequence (P55789 whole entry, looked up): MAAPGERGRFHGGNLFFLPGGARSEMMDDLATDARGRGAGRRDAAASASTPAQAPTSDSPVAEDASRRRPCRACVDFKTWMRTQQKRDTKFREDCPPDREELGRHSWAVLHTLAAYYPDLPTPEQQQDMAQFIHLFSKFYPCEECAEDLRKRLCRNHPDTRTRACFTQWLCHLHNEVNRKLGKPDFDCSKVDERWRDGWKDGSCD
Efflux pump inh = antifungal efflux pump inhibition, Nile Red retention; AID 485275; S. cerevisiae Candida pump triplex; actives 0.44% (n = 330,000); inhibition, % at 10 µM;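 active = plate passing quality check with inhibition over a set limit, or well fluorescence over plate mean plus 4 SD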;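 also: Nile Red retained in pooled yeast measured as flow cytometry median fluorescence; 0% = buffer negative control and 100% = Enniatin B positive control; higher means more Nile Red kept so more efflux inhibition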
Bfl-1 A1 inh = inhibitors of the anti-apoptotic protein A1, read as caspase activation. MEF A1-2A-BIM cells, Caspase-Glo 3/7 luminescence, 3 h; percent of clofoctol response, vehicle zero. caspase activation, % (no concentration beside the values). actives 0.066% (n = 330,000);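 active = over half of replicate activation scores above 10%, or exactly half above 10 with the replicate mean above 10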
VLA-4 inh = inhibition in a human VLA-4 binding assay | P13612 | VLA-4 expressing cells, ligand binding flow cytometry | inhibition, % (about 7 µM as worked out from the volumes in the protocol) | actives 0.2% (n = 330,000) | AID 2557; in the data active = inhibition above about 50%
* hit, by the source's call. A selection: hits, their analogues and other compounds. The true share with any hit is near 7.2%.

What do the screens show for `CN1CCCC(CC2c3ccccc3Sc3ccccc32)C1` (stereo not given)?
SUMO Mot1 rescue: -17; AHR activator: -4; ALR H2O2 inh: 1; Efflux pump inh: 0; Bfl-1 A1 inh: 2; VLA-4 inh: 14

How did CCc1nnc(NC(=O)c2cc(-c3ccccn3)nc3ccc(Br)cc23)s1 do in these assays?
SUMO Mot1 rescue: -15; AHR activator: 49*; ALR H2O2 inh: -1; Efflux pump inh: 0; Bfl-1 A1 inh: 0; VLA-4 inh: 1

What do the screens show for `O=C(NCc1ccc(F)cc1)C1CCN(c2cnccn2)CC1`?
SUMO Mot1 rescue: 5; AHR activator: 3; ALR H2O2 inh: -2; Efflux pump inh: 0; Bfl-1 A1 inh: 1; VLA-4 inh: -5

What do the screens show for `O=C(NNC(=S)Nc1ccccc1Cl)c1ccccc1Cl`?
SUMO Mot1 rescue: -16; AHR activator: 12; ALR H2O2 inh: 90*; Efflux pump inh: 0; Bfl-1 A1 inh: -1; VLA-4 inh: -28

Results for C/C(=N\Nc1ccccn1)c1ccc(C#N)cc1 ?
SUMO Mot1 rescue: 12; AHR activator: -3; ALR H2O2 inh: 0; Efflux pump inh: 0; Bfl-1 A1 inh: 0; VLA-4 inh: 0

Results for CCN1CCN(C(=O)C(C)Nc2cc(Cl)c(OC)cc2OC)CC1 (stereo not given) ?
SUMO Mot1 rescue: -12; AHR activator: 5; ALR H2O2 inh: -53; Efflux pump inh: 0; Bfl-1 A1 inh: 1; VLA-4 inh: -3

Results for CC(=O)Oc1ccc(N2C(=O)C3C(C2=O)C2(C)C=CC3(C)O2)cc1 (stereo not given) ?
SUMO Mot1 rescue: 125; AHR activator: 1; ALR H2O2 inh: 7; Efflux pump inh: 0; Bfl-1 A1 inh: 0; VLA-4 inh: 20

How did CC1(C)Cc2c(c(-c3ccccc3)nc3[nH][nH]c(=O)c23)CO1 do in these assays?
SUMO Mot1 rescue: -1; AHR activator: -5; ALR H2O2 inh: 99*; Efflux pump inh: 0; Bfl-1 A1 inh: 0; VLA-4 inh: -9

What do the screens show for `Cc1cc2nc(/N=C(\N)NC(=O)N3c4ccccc4Sc4ccccc43)nc(C)c2cc1C`?
SUMO Mot1 rescue: 0; AHR activator: 1; ALR H2O2 inh: 92*; Efflux pump inh: 0; Bfl-1 A1 inh: inconclusive; VLA-4 inh: 10

How did COc1ccc(C2CC(c3ccccc3OC(C)=O)=NN2C(C)=O)cc1 (stereo not given) do in these assays?
SUMO Mot1 rescue: 9; AHR activator: 3; ALR H2O2 inh: 3; Efflux pump inh: 0; Bfl-1 A1 inh: 0; VLA-4 inh: 14

What do the screens show for `Brc1ccccc1OCCCOc1cccc2cccnc12`?
SUMO Mot1 rescue: -14; AHR activator: 3; ALR H2O2 inh: -3; Efflux pump inh: 0; Bfl-1 A1 inh: 0; VLA-4 inh: -2

Results for CCOc1cc(C2C(C#N)=C(N)SC(N)=C2C#N)ccc1OCCN1CCOCC1 ?
SUMO Mot1 rescue: -10; AHR activator: 0; ALR H2O2 inh: 99*; Efflux pump inh: 0; Bfl-1 A1 inh: 0; VLA-4 inh: 4

What do the screens show for `CN(C)c1ccc(N=Cc2nc(-c3ccccc3)oc2OC(=O)c2cccc(Cl)c2)cc1`?
SUMO Mot1 rescue: 31; AHR activator: 60*; ALR H2O2 inh: 45; Efflux pump inh: 1; Bfl-1 A1 inh: -1; VLA-4 inh: -6

Results for COc1ccc(-c2cn(-c3ccc(C)c(C)c3)c(=S)[nH]2)cc1OC ?
SUMO Mot1 rescue: 20; AHR activator: 22; ALR H2O2 inh: 7; Efflux pump inh: 0; Bfl-1 A1 inh: -3; VLA-4 inh: 7

How did O=C(CSc1nc(O)cc(=O)[nH]1)N1c2ccccc2Sc2ccccc21 do in these assays?
SUMO Mot1 rescue: 219; AHR activator: 2; ALR H2O2 inh: 99*; Efflux pump inh: 0; Bfl-1 A1 inh: -1; VLA-4 inh: 6

What do the screens show for `COc1cc(OC)c(/C=C2\C(=O)Nc3ccccc32)c(OC)c1`?
SUMO Mot1 rescue: -5; AHR activator: 79*; ALR H2O2 inh: -62; Efflux pump inh: 0; Bfl-1 A1 inh: 1; VLA-4 inh: -9

What do the screens show for `CCN(CC)S(=O)(=O)c1ccc(/C=C/C(=O)OCC(=O)NCc2ccc3c(c2)OCO3)cc1`?
SUMO Mot1 rescue: 0; AHR activator: 0; ALR H2O2 inh: -3; Efflux pump inh: 0; Bfl-1 A1 inh: 0; VLA-4 inh: -12

What do the screens show for `O=C(COc1ccc(S(=O)(=O)N2CCOCC2)cc1)N1CCCCCC1`?
SUMO Mot1 rescue: -5; AHR activator: 0; ALR H2O2 inh: -1; Efflux pump inh: 0; Bfl-1 A1 inh: 0; VLA-4 inh: -1

How did CC1CN(S(=O)(=O)c2cccc(C(=O)Nc3ccccc3N3CCCC3)c2)CC(C)O1 (stereo not given) do in these assays?
SUMO Mot1 rescue: 110; AHR activator: 0; ALR H2O2 inh: 97*; Efflux pump inh: 0; Bfl-1 A1 inh: 0; VLA-4 inh: 0

What do the screens show for `CCOc1cc(/C=N/O)ccc1OCc1ccc(F)cc1`?
SUMO Mot1 rescue: 3; AHR activator: 27; ALR H2O2 inh: 38; Efflux pump inh: -1; Bfl-1 A1 inh: 1; VLA-4 inh: 0

What do the screens show for `CC(Sc1nnc(-c2cccnc2)o1)C(=O)NC1CCCC1` (stereo not given)?
SUMO Mot1 rescue: -2; AHR activator: 1; ALR H2O2 inh: 0; Efflux pump inh: 0; Bfl-1 A1 inh: 0; VLA-4 inh: 21

How did C[n+]1ccc(/C=N/Nc2nc(Cl)c(C#N)c(Cl)c2Cl)cc1 do in these assays?
SUMO Mot1 rescue: -25; AHR activator: 4; ALR H2O2 inh: 82*; Efflux pump inh: 0; Bfl-1 A1 inh: 1; VLA-4 inh: 4

Results for Cc1ccc(-c2nc(-c3cccnc3)sc2CC(=O)Nc2ccc3nc(C)sc3c2)cc1 ?
SUMO Mot1 rescue: -9; AHR activator: 3; ALR H2O2 inh: 45; Efflux pump inh: 0; Bfl-1 A1 inh: 0; VLA-4 inh: 4

How did COC(=O)C(Cc1ccccc1)NC(=O)CNC(=O)c1ccccc1OC (stereo not given) do in these assays?
SUMO Mot1 rescue: 28; AHR activator: -1; Efflux pump inh: 0; Bfl-1 A1 inh: 0; VLA-4 inh: 13

Results for COCCN(CCNC(=O)c1ccc(NC2=NC3CS(=O)(=O)CC3S2)cc1)Cc1ccco1 (stereo not given) ?
SUMO Mot1 rescue: -8; AHR activator: 2; ALR H2O2 inh: -3; Efflux pump inh: 0; Bfl-1 A1 inh: 0; VLA-4 inh: -4

What do the screens show for `Cc1nn(C)c(C)c1S(=O)(=O)N(CC(=O)NCc1cccs1)c1ccc(C(C)C)cc1`?
SUMO Mot1 rescue: 4; AHR activator: -1; ALR H2O2 inh: 3; Efflux pump inh: 0; Bfl-1 A1 inh: 0; VLA-4 inh: 22

Results for O=C(Nc1ccc2c(c1)CN(Cc1ccc(CO)o1)CC2)c1ccc(C(F)(F)F)cc1 ?
SUMO Mot1 rescue: 7; AHR activator: 55*; ALR H2O2 inh: -2; Efflux pump inh: 0; Bfl-1 A1 inh: -1; VLA-4 inh: 5

What do the screens show for `CC1(C)Cc2nc3oc4c(=S)nc[nH]c4c3cc2CO1`?
SUMO Mot1 rescue: 9; AHR activator: -2; ALR H2O2 inh: 96*; Efflux pump inh: 0; Bfl-1 A1 inh: 0; VLA-4 inh: 23

Results for O=C(N/N=C/c1c[nH]c2ccc(Br)cc12)c1ccncc1 ?
SUMO Mot1 rescue: 3; AHR activator: 74*; ALR H2O2 inh: -2; Efflux pump inh: 0; Bfl-1 A1 inh: 0; VLA-4 inh: -11
